# Data from article PMC7862700, “An all-to-all approach to the identification of sequence-specific readers for epigenetic DNA modifications on cytosine”.
# Experiments:
# Test in all cases: DAPPL (digital affinity profiling via proximity ligation, sequencing); 10 mM Tris-HCl pH 7.5, 50 mM NaCl, 1 mM DTT, 4% glycerol, room temperature, 30 min; GST-TFs on glutathione beads, 16-mer random dsDNA library, 0.1% formaldehyde crosslink after washing; high values mean tight binding
# FEV = biological target: T1, FEV (Homo sapiens, UniProt Q99581 1-238); conditions: protein: recombinant; tags: N-terminal GST; dsDNA, one strand shown
# T1 sequence: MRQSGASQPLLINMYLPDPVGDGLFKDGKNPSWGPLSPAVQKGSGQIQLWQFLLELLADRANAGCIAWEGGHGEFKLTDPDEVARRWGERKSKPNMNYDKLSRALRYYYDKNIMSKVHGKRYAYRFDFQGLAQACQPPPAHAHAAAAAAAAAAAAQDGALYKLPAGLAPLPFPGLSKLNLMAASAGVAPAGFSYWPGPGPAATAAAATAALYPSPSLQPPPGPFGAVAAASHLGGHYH
# How it was run: (§1)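 GST fusions of human transcription factors were expressed in yeast and captured with glutathione beads. Once given DNA barcodes and pooled alongside a tag-only sample, they were incubated for 30 min at room temperature with 200 nmole of a random double-stranded 16-mer DNA library in Tris/NaCl/DTT/glycerol buffer, then washed, crosslinked (0.1% formaldehyde), proximity-ligated, PCR-amplified and sequenced on an Illumina NextSeq500. The binding signal of each hexamer is its read frequency for a factor divided by its frequency for the tag-only sample.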
# ETV5 = ETV5 (Homo sapiens, UniProt P41161 1-510); conditions: protein: recombinant; tags: N-terminal GST; dsDNA, one strand shown
# How it was run: as §1
# HSF1 = HSF1 (Homo sapiens, UniProt Q00613 1-529); conditions: protein: recombinant; tags: N-terminal GST; chain copies: 3; dsDNA, one strand shown
# How it was run: as §1
# SPIC = biological target: T2, SPIC (Homo sapiens, UniProt Q8N5J4 1-248); conditions: protein: recombinant; tags: N-terminal GST; dsDNA, one strand shown
# T2 sequence: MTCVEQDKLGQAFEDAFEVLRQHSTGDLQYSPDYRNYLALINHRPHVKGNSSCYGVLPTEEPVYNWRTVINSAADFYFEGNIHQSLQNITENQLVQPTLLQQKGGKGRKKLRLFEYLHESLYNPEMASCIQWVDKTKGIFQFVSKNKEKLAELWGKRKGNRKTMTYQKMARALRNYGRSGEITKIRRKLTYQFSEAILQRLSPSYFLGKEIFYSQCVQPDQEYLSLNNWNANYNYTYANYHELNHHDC
# How it was run: as §1
# ELF4 = ELF4 (Homo sapiens, UniProt Q99607 1-663); conditions: protein: recombinant; tags: N-terminal GST; dsDNA, one strand shown
# How it was run: as §1
# ELK4 = biological target: T3, ELK4 (Homo sapiens, UniProt P28324-2 1-405); conditions: protein: recombinant; tags: N-terminal GST; dsDNA, one strand shown
# T3 sequence: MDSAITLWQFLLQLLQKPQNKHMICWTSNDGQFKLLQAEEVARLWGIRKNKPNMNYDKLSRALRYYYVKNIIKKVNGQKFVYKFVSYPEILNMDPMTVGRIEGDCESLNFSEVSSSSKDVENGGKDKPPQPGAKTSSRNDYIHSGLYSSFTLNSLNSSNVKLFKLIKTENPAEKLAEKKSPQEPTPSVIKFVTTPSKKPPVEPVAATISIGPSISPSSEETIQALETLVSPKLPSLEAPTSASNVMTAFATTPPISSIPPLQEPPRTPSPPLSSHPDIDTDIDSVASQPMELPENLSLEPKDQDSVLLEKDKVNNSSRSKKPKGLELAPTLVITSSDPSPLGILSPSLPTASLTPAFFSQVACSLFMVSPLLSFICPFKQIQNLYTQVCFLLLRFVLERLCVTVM
# How it was run: as §1
# ETV2 = biological target: T4, ETV2 (Homo sapiens, UniProt O00321 1-342); conditions: protein: recombinant; tags: N-terminal GST; dsDNA, one strand shown
# T4 sequence: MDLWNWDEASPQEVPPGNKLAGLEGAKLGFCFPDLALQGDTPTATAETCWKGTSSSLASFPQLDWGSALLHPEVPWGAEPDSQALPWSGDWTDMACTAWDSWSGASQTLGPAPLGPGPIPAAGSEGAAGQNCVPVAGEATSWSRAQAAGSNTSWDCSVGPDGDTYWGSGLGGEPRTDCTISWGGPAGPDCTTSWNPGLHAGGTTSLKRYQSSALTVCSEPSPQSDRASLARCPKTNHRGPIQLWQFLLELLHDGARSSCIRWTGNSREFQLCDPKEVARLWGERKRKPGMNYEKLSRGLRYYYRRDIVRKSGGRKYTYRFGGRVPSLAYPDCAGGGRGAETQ
# How it was run: as §1
# ELF3 = biological target: T5, ELF3 (Homo sapiens, UniProt P78545 1-371); conditions: protein: recombinant; tags: N-terminal GST; dsDNA, one strand shown
# T5 sequence: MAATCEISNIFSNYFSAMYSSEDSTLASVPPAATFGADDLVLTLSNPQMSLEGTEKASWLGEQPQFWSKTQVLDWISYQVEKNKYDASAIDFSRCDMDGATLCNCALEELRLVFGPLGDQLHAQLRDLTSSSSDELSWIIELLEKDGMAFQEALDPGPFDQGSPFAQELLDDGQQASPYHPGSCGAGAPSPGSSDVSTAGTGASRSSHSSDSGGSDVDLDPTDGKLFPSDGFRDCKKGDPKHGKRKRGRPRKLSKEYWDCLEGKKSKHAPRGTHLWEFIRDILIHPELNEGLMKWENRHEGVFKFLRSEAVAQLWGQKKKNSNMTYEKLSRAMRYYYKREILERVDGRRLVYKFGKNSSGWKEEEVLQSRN
# How it was run: as §1
# CRX = CRX (Homo sapiens, UniProt O43186 1-299); conditions: protein: recombinant; tags: N-terminal GST; dsDNA, one strand shown
# How it was run: as §1
# ETV1 = ETV1 (Homo sapiens, UniProt P50549 1-477); conditions: protein: recombinant; tags: N-terminal GST; dsDNA, one strand shown
# How it was run: as §1
# Sequence of ETV5 (P41161 whole entry): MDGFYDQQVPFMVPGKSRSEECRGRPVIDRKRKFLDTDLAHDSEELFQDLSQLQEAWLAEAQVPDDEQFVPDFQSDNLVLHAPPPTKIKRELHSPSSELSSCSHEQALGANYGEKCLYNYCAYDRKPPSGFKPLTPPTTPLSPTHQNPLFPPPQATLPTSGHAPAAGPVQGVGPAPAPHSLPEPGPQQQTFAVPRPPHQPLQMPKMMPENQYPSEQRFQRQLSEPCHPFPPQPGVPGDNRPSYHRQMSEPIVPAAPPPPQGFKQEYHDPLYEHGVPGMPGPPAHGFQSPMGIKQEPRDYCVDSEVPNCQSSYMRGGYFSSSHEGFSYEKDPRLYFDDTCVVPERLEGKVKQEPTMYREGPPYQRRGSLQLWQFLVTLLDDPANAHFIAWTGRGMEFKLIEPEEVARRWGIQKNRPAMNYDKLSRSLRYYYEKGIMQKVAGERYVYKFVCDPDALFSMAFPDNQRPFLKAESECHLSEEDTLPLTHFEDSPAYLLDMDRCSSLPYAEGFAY
# Sequence of ELF4 (Q99607 whole entry): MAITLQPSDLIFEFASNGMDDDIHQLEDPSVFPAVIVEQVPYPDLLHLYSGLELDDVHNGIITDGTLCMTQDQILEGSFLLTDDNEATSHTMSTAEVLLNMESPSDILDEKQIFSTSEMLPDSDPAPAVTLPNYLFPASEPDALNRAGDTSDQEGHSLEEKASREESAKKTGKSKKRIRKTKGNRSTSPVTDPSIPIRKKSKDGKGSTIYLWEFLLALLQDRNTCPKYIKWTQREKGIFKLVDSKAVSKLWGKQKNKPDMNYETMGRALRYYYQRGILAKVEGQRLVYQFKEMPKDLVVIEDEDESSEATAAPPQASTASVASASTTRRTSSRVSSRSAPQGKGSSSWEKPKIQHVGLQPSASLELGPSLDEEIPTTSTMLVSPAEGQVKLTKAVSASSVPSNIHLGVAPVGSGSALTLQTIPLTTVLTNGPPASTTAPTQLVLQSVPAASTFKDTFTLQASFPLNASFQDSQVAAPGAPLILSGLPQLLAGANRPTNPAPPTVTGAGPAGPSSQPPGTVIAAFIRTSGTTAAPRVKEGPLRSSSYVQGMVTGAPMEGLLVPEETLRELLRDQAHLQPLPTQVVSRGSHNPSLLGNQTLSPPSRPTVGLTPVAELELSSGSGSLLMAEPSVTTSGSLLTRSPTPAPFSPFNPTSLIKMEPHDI
# Sequence of HSF1 (Q00613 whole entry): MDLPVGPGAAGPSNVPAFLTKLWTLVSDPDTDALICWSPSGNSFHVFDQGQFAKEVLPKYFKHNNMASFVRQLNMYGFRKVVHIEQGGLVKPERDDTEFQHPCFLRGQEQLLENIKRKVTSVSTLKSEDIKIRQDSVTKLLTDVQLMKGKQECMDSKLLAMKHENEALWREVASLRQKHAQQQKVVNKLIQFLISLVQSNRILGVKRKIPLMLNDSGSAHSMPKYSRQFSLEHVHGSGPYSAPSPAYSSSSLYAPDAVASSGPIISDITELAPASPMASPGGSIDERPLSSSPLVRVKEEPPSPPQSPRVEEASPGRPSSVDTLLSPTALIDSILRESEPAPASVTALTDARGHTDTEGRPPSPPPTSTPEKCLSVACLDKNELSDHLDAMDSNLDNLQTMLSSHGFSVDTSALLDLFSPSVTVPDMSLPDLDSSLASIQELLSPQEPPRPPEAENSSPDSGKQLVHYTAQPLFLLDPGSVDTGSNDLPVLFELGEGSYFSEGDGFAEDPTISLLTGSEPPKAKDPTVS
# Sequence of CRX (O43186 whole entry): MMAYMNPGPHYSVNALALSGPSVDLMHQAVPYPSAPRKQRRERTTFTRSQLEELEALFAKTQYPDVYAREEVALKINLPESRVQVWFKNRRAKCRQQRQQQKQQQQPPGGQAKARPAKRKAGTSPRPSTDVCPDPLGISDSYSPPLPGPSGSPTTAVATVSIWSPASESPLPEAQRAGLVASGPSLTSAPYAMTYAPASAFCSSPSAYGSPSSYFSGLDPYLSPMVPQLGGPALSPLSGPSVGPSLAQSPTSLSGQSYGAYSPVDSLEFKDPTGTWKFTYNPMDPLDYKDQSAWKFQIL
# Sequence of ETV1 (P50549 whole entry): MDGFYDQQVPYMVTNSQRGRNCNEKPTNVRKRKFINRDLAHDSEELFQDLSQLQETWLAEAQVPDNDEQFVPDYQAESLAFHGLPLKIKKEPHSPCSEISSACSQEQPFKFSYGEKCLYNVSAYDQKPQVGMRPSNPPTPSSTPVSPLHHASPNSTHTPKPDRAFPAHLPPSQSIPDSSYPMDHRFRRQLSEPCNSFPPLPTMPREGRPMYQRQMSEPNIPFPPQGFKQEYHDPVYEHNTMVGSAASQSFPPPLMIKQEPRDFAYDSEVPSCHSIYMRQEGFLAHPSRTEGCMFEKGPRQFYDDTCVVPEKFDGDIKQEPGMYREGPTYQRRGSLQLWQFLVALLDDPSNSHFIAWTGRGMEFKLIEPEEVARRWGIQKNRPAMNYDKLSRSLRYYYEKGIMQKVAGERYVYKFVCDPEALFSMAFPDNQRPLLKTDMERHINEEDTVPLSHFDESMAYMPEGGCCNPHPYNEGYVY
sequence,measurement,setting,value
CGAAGC,binding signal,FEV,"1.23 fold enrichment (6-mer frequency, TF over GST control)"
same,binding signal,ETV5,"1.31 fold enrichment (6-mer frequency, TF over GST control)"
same,binding signal,HSF1,"1.64 fold enrichment (6-mer frequency, TF over GST control)"
same,binding signal,SPIC,"1.46 fold enrichment (6-mer frequency, TF over GST control)"
same,binding signal,ELF4,"1.44 fold enrichment (6-mer frequency, TF over GST control)"
same,binding signal,ELK4,"1.48 fold enrichment (6-mer frequency, TF over GST control)"
same,binding signal,ETV2,"1.3 fold enrichment (6-mer frequency, TF over GST control)"
same,binding signal,ELF3,"1.23 fold enrichment (6-mer frequency, TF over GST control)"
same,binding signal,CRX,"1.19 fold enrichment (6-mer frequency, TF over GST control)"
same,binding signal,ETV1,"1.29 fold enrichment (6-mer frequency, TF over GST control)"
